Screening data from PubChem BioAssay.
In the library only some 3.1% were active in any assay of this set; here they are far more common.
Tau fibril FP: tau fibrillization inhibition (FP) | 0.39% of 280,000 active | P10636 | K18 P301L tau heparin fibrillization, Alexa594 FP, 6 h | Potency, µM (doses to about 57.7 µM), for inactives: top-dose activity, negative = inhibition, most hits filed as inhibitors; further: nearly all actives have a fitted effect of over 55% in size
Target sequence (P10636 561-689 P618L limits assumed): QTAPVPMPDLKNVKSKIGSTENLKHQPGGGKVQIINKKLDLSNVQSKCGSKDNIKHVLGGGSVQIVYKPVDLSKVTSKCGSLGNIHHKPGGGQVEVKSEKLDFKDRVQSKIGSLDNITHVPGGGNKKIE
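Human K18 P301L fragment (15 uM unlabeled plus 0.24 uM Alexa 594-labeled) in 100 mM sodium acetate pH 7 with compound, aggregation induced by 20 uM heparin for 6 hr at 37 C. ThT (30 uM) added for 1 hr, then Alexa 594 FP read.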
TRb-SRC2 inh: disrupts binding of human TR beta to SRC2. AID 1469. P10828. 0.065% of 280,000 active. TRbeta-SRC2 peptide binding, fluorescence polarization; receptor liganded with 1 µM T3. Potency, µM (series often up to 106 µM), for inactives: top-dose activity change, negative = inhibition, hits mostly inhibitors;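 further: plate controls were bound peptide for no effect and peptide without receptor for full effect; nearly all actives have a fitted effect of over 50% in size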
Target sequence (P10828 whole entry, looked up): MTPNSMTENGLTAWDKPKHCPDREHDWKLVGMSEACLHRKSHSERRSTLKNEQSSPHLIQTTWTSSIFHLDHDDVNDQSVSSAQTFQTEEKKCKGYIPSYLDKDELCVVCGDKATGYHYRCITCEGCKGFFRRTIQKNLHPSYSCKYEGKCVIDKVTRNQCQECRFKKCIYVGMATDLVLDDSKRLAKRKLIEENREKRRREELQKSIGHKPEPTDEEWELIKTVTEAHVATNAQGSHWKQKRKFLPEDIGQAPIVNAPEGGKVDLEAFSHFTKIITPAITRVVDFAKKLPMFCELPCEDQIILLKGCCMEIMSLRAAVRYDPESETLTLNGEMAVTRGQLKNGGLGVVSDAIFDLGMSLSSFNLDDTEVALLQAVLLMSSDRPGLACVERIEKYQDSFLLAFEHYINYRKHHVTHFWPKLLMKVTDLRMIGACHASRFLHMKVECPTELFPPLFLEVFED
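Compounds were added to 0.6 uM TRb ligand-binding domain and 20 nM Texas Red-labeled SRC2 peptide in Tris buffer containing 1 uM T3, incubated 5 hr at ambient temperature, then read by fluorescence polarization.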
TR SRC2 fluor cs: alters Texas Red total fluorescence, flagging assay interference | TRb/SRC2 Texas Red total fluorescence interference | Potency, µM (doses to about 106 µM), for the others: top-dose fluorescence change, negative = quenching | 0.29% of 280,000 active | AID 1479; active means well fitted curve in either direction with a large enough effect; inconclusive means small, poorly fitted or top-dose-only effect
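Human TRb ligand-binding domain at 0.6 uM with 20 nM Texas Red SRC2 peptide in Tris buffer containing 1 uM T3 and 5% DMSO, incubated with compound 5 h at ambient temperature. Total fluorescence (555/632 nm) calculated as parallel + 2 × perpendicular.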
Tau ThT inhib: blocks human tau fibril formation measured by thioflavin T; P10636; recombinant tau K18 P301L, heparin-induced fibrillization, ThT fluorescence; Potency, µM (doses to about 57.4 µM), for inactives: at the top dose activity, negative = inhibition, hits mostly inhibitors; 2.1% of 270,000 active; further: nearly all actives have a fitted effect of over 55% in size
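Tau K18 P301L fragment (15 uM unlabeled plus 0.24 uM Alexa 594-labeled) in 100 mM sodium acetate pH 7 with compound, fibrillization induced by 20 uM heparin for 6 hr at 37 C. Thioflavin T (30 uM) added, fluorescence read after 1 hr (ex 450, em 510 nm).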
Tau fluor cs: counter-screen for tau fibril formation inhibitors | tau K18 P301L Alexa594 fluorescence, heparin fibrillization | Potency, µM (series often up to 57.7 µM), for the others: at the top dose activity change, negative = decrease | 0.93% of 280,000 active; further: nearly all actives have a fitted effect of over 55% in size
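Human tau K18 P301L (15 uM unlabeled, 0.24 uM Alexa 594-labeled) in 100 mM sodium acetate pH 7 with 20 uM heparin, 6 hr at 37 C. ThT 30 uM added, 1 hr ambient; Alexa 594 FP and total fluorescence read at 555/632 nm.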
An asterisk follows results filed as active; ? = inconclusive; . = no result given; [ ] = remark or other dose. Unless noted, the call rests on the fitted dose curve; in most records, active means well fitted curve in the direction sought with a large enough effect; inconclusive means small, poorly fitted or top-dose-only effect, or another doubt; inactive means no such curve, though single readings can be large; an effect the other way counts as inactive or inconclusive. Unless noted, on the % scale 0 is the no-effect control and ±100 the full control effect; potency means the concentration at half of the fitted maximal effect.

SMILES | Tau fibril FP | TRb-SRC2 inh | TR SRC2 fluor cs | Tau ThT inhib | Tau fluor cs
CCN(CC)c1nc2c3c(nc4c(c3c1C#N)CC(=O)N4c1ccc(Cl)cc1)NC(C)=N2 | ? | 5.4% | -2.3% | 15.8µM* | ?
OC[C@H]1O[C@@H](O[C@@H]2OC=C[C@H]3[C@H](O)[C@@H]4O[C@]4(CO)[C@@H]23)[C@H](O)[C@@H](O)[C@@H]1O | . | 2.8% | -2.4% | . | .
CCOc1ccc(Nc2nc(-c3cccc(Cl)c3)c3c(n2)-c2ccccc2OC3)cc1 | 4.0% | -3.5% | -0.1% | 14.9% | ?
CCn1cc(S(=O)(=O)c2ccccc2)c(=O)c2cc(F)c(N3CCN(c4ccccc4)CC3)cc21 | -5.0% | ? | 56.2µM*[quencher] | 8.2% | 1.4%
Cc1ccccc1-n1c(=O)/c(=C\c2ccco2)s/c1=C(/C#N)C(=O)Nc1ccccc1 | ? | ? | -9.7% | 15.8µM* | -29.4%
CC[C@H](C)[C@H](NC(=O)[C@H](Cc1ccc(O)cc1)NC(=O)[C@H](Cc1cnc[nH]1)NC(=O)[C@H](CCCNC(=N)N)NC(=O)[C@H](CC(C)C)NC(=O)[C@H](C)NC(=O)[C@H](CO)NC(=O)[C@H](Cc1ccc(O)cc1)NC(=O)[C@H](Cc1ccc(O)cc1)NC(=O)[C@H](CCCNC(=N)N)NC(=O)[C@H](C)NC(=O)[C@H](CCSC)NC(=O)[C@H](CC(=O)O)NC(=O)[C@H](CCC(=O)O)NC(=O)[C@H](C)NC(=O)[C@@H]1CCCN1)C(=O)N[C@@H](CC(N)=O)C(=O)N[C@@H](CC(C)C)C(=O)N[C@H](C(=O)N[C@H](C(=O)N[C@@H](CCCNC(=N)N)C(=O)N[C@@H](CCC(N)=O)C(=O)N[C@@H](CCCNC(=N)N)C(=O)N[C@@H](Cc1ccc(O)cc1)C(N)=O)[C@@H](C)O)[C@@H](C)CC | . | 0.8% | -4.3% | . | .
Cc1ccc(S(=O)(=O)c2nnn3c2nc(NC2CCCCCC2)c2sccc23)cc1C | ? | -4.5% | 0.1% | -2.9% | -26.4%
CCOC(=O)CSc1[nH]c2cc(OC)ccc2c1[N+](=O)[O-] | -0.3% | 13.8%[53 µM] | 0.3%[53 µM] | -0.4% | -1.5%
CCOc1ccc(-c2nc(CSCC(=O)NCCc3ccccc3)c(C)o2)cc1 | 5.5% | 0.5% | -0.1% | ? | -5.0%
COc1ccc(OC)c(NC(=O)c2cc(-c3ccc(Cl)s3)nc3ccccc23)c1 | ? | -8.9% | -1.1% | 10.8% | -16.5%
Cc1ccc(NC(=O)Cn2c(=O)n(CCCCC(=O)NCCc3ccc(Cl)cc3)c(=O)c3ccccc32)cc1 | -21.1% | -4.7% | 3.5% | 15.4% | -6.4%
O=C(NCc1ccco1)/C(=C\c1ccco1)NC(=O)c1ccco1 | ? | 0.2% | -1.4% | 39.8µM* | ?
COc1ccc(CCn2c(NN=C(C)C)nc3c2c(=O)[nH]c(=O)n3C)cc1 | ? | 4.3% | -3.0% | 22.4µM* | ?
COc1ccc(Cl)cc1NC(=O)Cn1c(=O)n(CCC(=O)NCc2ccc3c(c2)OCO3)c(=O)c2ccccc21 | 2.3% | 4.7% | 2.7% | 9.8% | -8.5%
CC(=O)Nc1ccc(C(=O)N/N=C/c2ccc(F)cc2)cc1 | -4.3% | 2.6% | -1.7% | -6.9% | 1.7%
CCN1c2ccccc2-c2nc(SCC(=O)Nc3cccc(C(F)(F)F)c3)ncc2S1(=O)=O | 28.2µM* | -4.6% | -1.9% | 13.0% | ?
Cc1ccc(C)c(/C=C/C(=O)c2ccccc(=O)c2O)c1 | ? | -3.2% | -1.3% | 22.4µM* | ?
NS(=O)(=O)c1cccc(NC(=O)COc2ncnc3c2cnn3-c2ccccc2)c1 | 4.5% | 10.9% | 0.1% | 6.4% | 6.8%
CC(=O)OCC1OC(C#CCC2CCCCC2)C=CC1OC(C)=O (stereo unspecified) | -7.6%[11.6 µM] | -3.5%[11.2 µM] | -1.5%[11.2 µM] | ? | -21.4%[11.6 µM]
Cc1cc2n(n1)C(c1c[nH]c3ccccc13)Nc1ccccc1-2 (stereo unspecified) | 28.2µM* | -4.3% | -1.9% | ? | 25.1µM*[quencher]
COc1ccc(N2C(=O)CSC23C(=O)N(CC(=O)NCc2ccccc2)c2ccccc23)cc1 (stereo unspecified) | -1.4% | -2.0% | 4.8% | 0.1% | -9.2%
CN1CCN(C2=C(NS(=O)(=O)c3cccs3)C(=O)c3ccccc3C2=O)CC1 | -18.7% | 1.0% | -2.6% | ? | -9.7%
CC(=O)Nc1sc(NC(=O)c2ccccc2)nc1-c1cccs1 | -1.4% | -1.7% | -4.1% | ? | -11.7%
CCOc1ccc2nc(N3C(=O)/C(=C/c4ccccc4)NC3=S)sc2c1 | ? | 2.4% | -4.5% | 3.55µM* | ?
COc1ncnc2sc(-c3ccccc3)cc12 | -8.0% | -2.6% | 0.7% | -6.8% | -0.5%
SMILES | Tau fibril FP | TRb-SRC2 inh | TR SRC2 fluor cs | Tau ThT inhib | Tau fluor cs
CCCCn1cnc2cc(NC(=O)c3cc(OC)c(OC)c(OC)c3)ccc21 | -3.6% | -6.7% | -27.3% | ? | -27.9%
CCCN1CCCc2cc(CN)ccc21 | -16.8% | -9.0% | 9.1% | 25.1µM* | ?
CC(C)C1Cc2c(C#N)c(N)sc(=S)c2CO1 (stereo unspecified) | 8.0% | 2.0% | -2.7% | 20µM* | ?
COc1ccc(-c2cc(-c3ccc(C)cc3)nc3c2COc2ccccc2-3)cc1 | ? | -3.3% | -2.7% | -2.0% | -15.4%
Cc1ccc(-c2cc(-c3ccco3)c3c(N)c(C(=O)NN)oc3n2)cc1 | -1.8% | -9.2% | -9.8% | 10µM* | ?
COc1cccc(-c2cn3nc4c(nc3n2)CCCC4)c1 | ? | -4.5% | -10.1% | 14.1µM* | -28.8%
C[C@@H](/C=C/c1ccc2ccccc2c1)C1COC(=O)C[C@H]1O (stereo partly specified) | . | 6.5% | -2.2% | . | .
O=C(Nc1cccc(NC(=O)c2cccs2)c1)c1ccc([N+](=O)[O-])o1 | 14.2% | -5.0% | -1.5% | . | 31.6µM*[quencher]
CCOC(=O)c1cc(-c2ccccc2)n(CCCC(=O)Nc2cccc(C)c2C)c1C | -6.0% | -10.0% | 0.6% | -11.9% | -10.4%
NC(=O)C(=CNc1nc(-c2ccc(Cl)c(Cl)c2)cs1)C(N)=O | -9.0% | -2.9% | -8.6% | 15.8µM* | 15.8µM*[quencher]
CCC(=O)OCCc1ccccc1 | . | 5.7%[201 µM] | -2.1%[201 µM] | . | .
O=C(NCc1cccnc1)C1CCN(S(=O)(=O)c2cccnc2)CC1 | 1.2% | -14.8% | 2.2% | -2.3% | -6.0%
O=C1/C(=C/c2ccccc2)CCC1C1CCCC1 (stereo unspecified) | -1.3% | -7.6% | -2.5% | ? | -12.6%
CC(=O)C1=C(C)NC(SCC(=O)c2ccc(C)cc2)=C(C#N)C1c1ccco1 (stereo unspecified) | ? | -4.8% | -2.0% | 15.8µM* | 14.1µM*[quencher]
O=C(c1ccco1)[C@@H]1[C@@H]2C(=O)N(c3ccc(F)cc3)C(=O)[C@@H]2C2c3ccccc3C=CN21 (stereo partly specified) | ? | -1.6% | -0.8% | 25.1µM* | ?
Cc1sc2nc3c4ccccc4c(NCc4ccco4)nn3c(=O)c2c1C | 35.5µM* | -2.1% | 2.1% | 25.1µM* | ?
O=C1C=C(N(CCO)Cc2ccccc2)c2ccccc2C1=O | ? | ? | -3.6% | 12.6µM* | -27.5%
Cc1[nH]n(-c2ccc(Cl)cc2)c(=O)c1N=Nc1cccnc1 | -7.1% | -5.1% | -2.6% | . | -2.7%
CCCc1cc(=O)n2[nH]c(C)c(-c3ccccc3)c2n1 | 4.4% | -8.2% | -1.3% | -4.4% | 6.3%
Cc1[nH]n(C(N)=S)c(=O)c1N=Nc1cc(-c2ccc(Br)cc2)[nH]n1 | 3.0% | -3.2% | -16.0% | 2.24µM* | ?
